# Assay outcomes from PubChem.
# CYP2C19 act – human CYP2C19 activators, primary screen, biochemical, luminescence | 96,000 tested, under 10 active | activation factor at 5 µM | recombinant CYP2C19, luciferin-H EGE luminescence; active compounds read high; 0 = fully inhibited enzyme, 1 = untreated enzyme | Cytochrome P450 2C19 (Homo sapiens), P33261;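 active = activation factor of at least 2 at 5 µM in the primary screen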;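 note: 0 = wells with 2.5 mM tranylcypromine and 1 = vehicle-only wells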
# Target sequence (P33261 whole entry, looked up): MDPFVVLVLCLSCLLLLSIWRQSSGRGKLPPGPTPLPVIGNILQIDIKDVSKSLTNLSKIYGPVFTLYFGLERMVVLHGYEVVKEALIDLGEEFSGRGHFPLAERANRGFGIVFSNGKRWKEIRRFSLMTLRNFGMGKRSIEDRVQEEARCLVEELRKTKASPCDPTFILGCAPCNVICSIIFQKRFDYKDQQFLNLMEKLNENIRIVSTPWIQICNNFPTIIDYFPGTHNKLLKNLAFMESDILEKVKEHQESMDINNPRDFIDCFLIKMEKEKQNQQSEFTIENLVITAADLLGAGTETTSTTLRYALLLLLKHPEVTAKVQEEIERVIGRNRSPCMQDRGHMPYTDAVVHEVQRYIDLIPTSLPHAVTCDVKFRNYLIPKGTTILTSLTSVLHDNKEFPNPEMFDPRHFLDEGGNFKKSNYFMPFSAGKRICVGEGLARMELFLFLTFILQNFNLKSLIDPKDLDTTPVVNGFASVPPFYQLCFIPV
# PostGolgi yeast – phenotypic screen on post-Golgi transport, primary screen. post-Golgi transport phenotypic cell assay. inhibition, % at 10 µM. 98,000 tested, 0.9% active;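 note: yeast cells grown in 1536-well plates; yeast grown about 18 h at 30C before absorbance read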
# PostGolgi ctrl – growth inhibition of yeast control strain, primary screen, counter-screen for post-Golgi transport modulator project; inhibition, % at 10 µM; efflux-deficient yeast background strain, growth absorbance A615, 16 h; 98,000 tested, 5% active
# CYP2C9 activ – human CYP2C9 activators, primary screen, biochemical, luminescence | Cytochrome P450 2C9 (Homo sapiens), P11712 | recombinant CYP2C9, luciferin-H conversion; active compounds read high; factor 1 = untreated enzyme, 0 = blocked | activation factor at 5 µM | 96,000 tested, 1.4% active;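 active = activation factor of 2 or more for CYP2C9 at a 5 µM dose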;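 note: 0 = sulfaphenazole-blocked wells and 1 = vehicle-only wells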
# CYP2C9 inhib – blockers of cytochrome P450 2C9 activity – biochemical, luminescence, ADME assay, primary screen; P11712; CYP2C9 Supersomes, luciferin-H conversion; inhibition, % at 5 µM; 96,000 tested, 20% active;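 active = blocking of liver enzyme CYP2C9 beyond about 50% at 5 µM, limit read from the data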
# CYP2C19 inh – blockers of cytochrome P450 2C19 activity – biochemical, luminescence, ADME assay, primary screen | P33261 | CYP2C19 Supersomes, luciferin-H EGE luminescence, 30 min | inhibition, % at 5 µM | 96,000 tested, 21% active | AID 778, 2007;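 active = CYP2C19 inhibition above a set limit at 5 µM in the primary screen, cut at about 50% in these data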;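 note: plate controls were negative control wells for no effect and 2.5 mM tranylcypromine positive control for full effect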
# Starred values were filed as active, the others as inactive; x = not tested or not shown. In the library only some 32% were active in any assay of this set; here they are far more common. Cut-off read from the data, not from the text of the source, unless noted: active = inhibition above about 30%; inactive = the rest.
SMILES,CYP2C19 act,PostGolgi yeast,PostGolgi ctrl,CYP2C9 activ,CYP2C9 inhib,CYP2C19 inh
COc1cc(-c2noc(CCCC(=O)NC3CCCCC3)n2)cc(OC)c1OC,0.3,3,10,0.9,9,66*
C=CCN(C(=O)CCC(=O)O)C1CC(=O)N(c2ccc(OCCC)cc2)C1=O (stereo unspecified),0.9,-21,34*,0.9,5,9
CCC1CCCCN1c1cc(C)nc2cc(-c3cccc(C)c3)nn12 (stereo unspecified),1,-1,55*,0.8,17,3
COc1cc(N)ccc1Cc1ccc(N)cc1OC,0.2,-3,-3,1.4,-41,78*
CC(=O)Oc1ccc(-c2csc(Nc3cccnc3)n2)cc1,0.8,0,13,1,-3,16
CC(Oc1ccc(Cl)cc1Cl)C(=O)Nc1ccncc1 (stereo unspecified),0,58*,44*,0,98*,100*
Cc1ccc(S(=O)(=O)Nc2nc3ccccc3nc2NCc2ccco2)cc1C,0.7,-3,16,0,100*,27
COC(=O)c1[nH]c2cc(OC)ccc2c1NC(=O)CCN1CCSCC1,0.8,-19,6,0.6,45,17
CCOC(=O)c1ccc(N2CC(O)=C(c3nc4ccccc4c(=O)[nH]3)C2=N)cc1,0.6,-5,1,1.4,-42,41
CCn1c(=S)[nH]c2cc(C(=O)OC)ccc2c1=O,1.1,-3,14,0.9,10,-6
CC(=O)Nc1ccc(N2C(C(C)=O)=NN(c3ccccc3)C2c2cccs2)cc1 (stereo unspecified),0.5,2,7,0.6,44,47
CS(=O)(=O)NCc1nnc(SCC(=O)NC2CCCCC2)n1-c1ccc(F)cc1,1,17,7,1,-2,-4
CCn1cc(C2=NOC(C(=O)Nc3cc(OC)c(Cl)cc3OC)C2)c(C)n1 (stereo unspecified),0.7,-1,4,1.1,-12,30
CC(C)(C)C1CCc2c(sc(NC(=O)c3cccs3)c2C(=O)N2CCCCC2)C1 (stereo unspecified),1.1,18,-1,1,3,-6
CCOC(=O)c1ccc(NC(=O)N(CC)CC)cc1,0.6,-3,-1,0.9,9,43
COc1ccc(NC(=O)c2cc3nc(-c4ccccc4)cc(-c4ccccc4)n3n2)c(OC)c1,0.6,8,3,0.2,77*,36
O=C(NC1CCCCC1)c1cc2nc3c(c(C(F)(F)F)n2n1)CCCC3,0.9,12,3,0.9,5,14
COc1ccc(-c2nnc3sc(C4CCCCC4)nn23)cc1OC,0.7,22,14,0.7,27,28
CCOc1nc(N2CCCCC2)nc(-n2cc(-c3ccccc3)nn2)n1,1,11,2,0.9,14,4
CCS(=O)(=O)C(=C1NCCO1)S(=O)(=O)CC,1.1,4,4,1.1,-14,-9
O=C1c2ccccc2C(=O)N1OCc1ccc(Cl)cc1,0.4,-1,19,1.1,-13,64*
COc1ccccc1C1C2=C(N=C3SCC(=O)N31)c1ccccc1CC2 (stereo unspecified),1.1,2,18,1.1,-11,-11
O=C(CSc1ncnc2c1oc1ccccc12)Nc1nc2ccccc2s1,0.8,-9,-2,0.2,77*,16
Cc1c(C(=O)NCC2COc3ccccc3O2)oc2ccc(S(=O)(=O)N(C)C3CCCCC3)cc12 (stereo unspecified),0.5,9,5,0,95*,49
CN(C1=NC(=O)C(CC(=O)Nc2ccc(Br)cc2)S1)c1ccc(O)cc1 (stereo unspecified),0.9,-4,-8,0.4,62*,10
COc1cccc(Cn2cnc3c(NS(=O)(=O)c4cccc(Cl)c4Cl)c(C)c(C)cc32)c1,0.2,2,15,0,96*,84*
CC(C)(C)OC(=O)NC(CCNC=C1C(=O)OC(C)(C)OC1=O)C(=O)O (stereo unspecified),1.1,0,-7,0.8,15,-12
O=C(Nc1cccc(-c2cn3ccccc3n2)c1)C1CC1,0.9,-1,8,0.9,15,7
CCn1cc(C(=O)NCC2CCCO2)c(=O)c2cc(S(=O)(=O)N(C)C)ccc21 (stereo unspecified),x,3,6,x,x,x
CC(C)(C)OC(=O)NCCc1nnc(SCc2ccccc2Cl)o1,0.2,9,11,0.2,77*,82*
